The supplement of paper PMC10338343
± gives the standard deviation.

What follows are sequences tested on MILI (PIWIL2) piRISC loaded with piRNA #1 (26 nt) (assay: pre-steady-state target cleavage rate (min^-1); guide: piRNA #1 5'p-UGAGGUAGUAGGUUGUAUAGUAUCCA; MIWI and MILI are mouse PIWI proteins and EfPiwi is from a freshwater sponge; tags in brackets are library labels; higher = faster piRNA-guided slicing of the target). Conditions: auxiliary factor: 500 nM mouse GTSF1.
Protocol: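 Cleave-'n-Seq: a library of target RNAs (target site embedded in constant flanks, ACAGCATTCCGCGTTAGTGATATCCG... 5' flank; DNA-blocked outside the site) at 0.1 nM was incubated with 1 nM active mouse MILI or MIWI piRISC (synthetic 5'-monophosphorylated piRNA guide) with or without 500 nM mouse GTSF1 at 33 °C for 1 min to 16 h. Uncleaved targets were sequenced and normalised to non-target controls, and the pooled three trials were fitted to a burst-and-steady-state model to give the pre-steady-state cleavage rate (min^-1; k3 is constrained to at most 1e-4). Sequence is the target site only; target names encode pairing extent (gX:gY) and contiguous / 1-mismatch / 2-mismatch / bulge geometry. Fits with R² ≤ 0 are excluded.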
With GGAGACCUAUGUAUACAACCUUCUACCUCA the “pre-steady-state target cleavage rate” value was 0.00351 ± 0.0017. In the case of GGAGACGAUACAAUACAACCUAGUACCUCA, the “pre-steady-state target cleavage rate” value is reported as 0.0665 ± 0.011. For GGAGACCUUAGUAUACAACGUACUACCUCA, the “pre-steady-state target cleavage rate” value was 0.0124 ± 0.0037. In the case of GGAGUGGAUACUAUACAACCUACUACCCA, the “pre-steady-state target cleavage rate” value is reported as 0.0544 ± 0.013. For GGAGACCUUACUAUACAAGCUACUACCUGA, the “pre-steady-state target cleavage rate” value was 0.158 ± 0.021. With GGAGACCUAACUCAUACAACCUACUACCUCA the “pre-steady-state target cleavage rate” value was 0.0742 ± 0.033. With GGAGAGGAUUCUAUACAACCUUCUACCUCA the “pre-steady-state target cleavage rate” value was 0.00976 ± 0.0032. GGAGAGGAUACUAUACAACCUACAUCCUCA was tested, and the “pre-steady-state target cleavage rate” value was 0.00373 ± 0.0031. For GGAGACGAUACUAUACAACCUACAUCCUCA, the “pre-steady-state target cleavage rate” value was 0.05 ± 0.011. For GGAGUGCUUACUAUACAACCUACUACCUCA, the “pre-steady-state target cleavage rate” value was 0.162 ± 0.0091. In the case of GGAGUGGAUACUAAACAACCUAGUACCUCA, the “pre-steady-state target cleavage rate” value is reported as 0.0567 ± 0.011. For GGAGACCUAUGUAUACAAGCUACUAGCUCA, the “pre-steady-state target cleavage rate” value was 0.0122 ± 0.0045. GGAGUGCAUACUAUACAAGCUACUACCUCA was tested, and the “pre-steady-state target cleavage rate” value was 0.213 ± 0.014. With GGAGACGAUACUAUACAAGCAACUACCUCA the “pre-steady-state target cleavage rate” value was 0.00923 ± 0.0026. With GGAGUGGAUUCAAUACAACCUACUACCUCA the “pre-steady-state target cleavage rate” value was 0.142 ± 0.0076. GGAGACCUAUCUAUACAUGCUACUACCUCA was tested, and the “pre-steady-state target cleavage rate” value was 0.0973 ± 0.012. GGAGACCUAUCUAUACAACCUACUAACCUCA was tested, and the “pre-steady-state target cleavage rate” value was 0.143 ± 0.014. With GGAGACCUAUCGUAUACAACCUACUACCUCA the “pre-steady-state target cleavage rate” value was 0.057 ± 0.011. GGAGACCUAUGAAUACAACGUACUAGCUCA was tested, and the “pre-steady-state target cleavage rate” value was 0.0036 ± 0.0035. In the case of GGAGACCUUACUAUACAACCUACUACACUCA, the “pre-steady-state target cleavage rate” value is reported as 0.15 ± 0.022. In the case of GGAGACCUAACUAAACAACCUACUACGUCA, the “pre-steady-state target cleavage rate” value is reported as 0.0404 ± 0.019. GGAGACCUAUGAAAACAACCUACAACCUCA was tested, and the “pre-steady-state target cleavage rate” value was 0.00529 ± 0.0026. In the case of GGAGACCUAUCUACACAACCUACUACCUCA, the “pre-steady-state target cleavage rate” value is reported as 0.072 ± 0.0099. In the case of GGAGACCUAUGAUUACAACCUACUACUCUCA, the “pre-steady-state target cleavage rate” value is reported as 0.00541 ± 0.0034. In the case of GGAGACCUACCUAUACAACCUACUACCUCA, the “pre-steady-state target cleavage rate” value is reported as 0.117 ± 0.026. For GGAGACCAUACUAUACACCUACUACCUCA, the “pre-steady-state target cleavage rate” value was 0.0288 ± 0.0078. GGAGACCUAUGUAUACAACCUAGUUCCUCA was tested, and the “pre-steady-state target cleavage rate” value was 0.00347 ± 0.003. In the case of GGAGACCUAUGAUUACAACCUACUACGCUCA, the “pre-steady-state target cleavage rate” value is reported as 0.0104 ± 0.0039. “GGAGACCUAUGAUUACAACCUACUACCUCC [g2:g17:cont:t1C]” was tested, and the “pre-steady-state target cleavage rate” value was 0.00979 ± 0.0034. In the case of GGAGACGAUACUUUACAACCUACUUCCUCA, the “pre-steady-state target cleavage rate” value is reported as 0.019 ± 0.0078. GGAGAGCAUUCUAUACAACCUACUACCUCA was tested, and the “pre-steady-state target cleavage rate” value was 0.156 ± 0.013. In the case of GGAGACCUAUCUAUACAACCUACUACACUCA, the “pre-steady-state target cleavage rate” value is reported as 0.179 ± 0.022. In the case of GGAGAGGAAUACUAUACAACCUACUACCUCA, the “pre-steady-state target cleavage rate” value is reported as 0.172 ± 0.0098. For GGAGACCUAUGAAUACAUCCUUCUACCUCA, the “pre-steady-state target cleavage rate” value was 0.00365 ± 0.0022. With GGAGAGGAUACUAUACAUCCUACUACCACA the “pre-steady-state target cleavage rate” value was 0.0843 ± 0.016. GGAGACGAUACUUUACAACCUACUACCACA was tested, and the “pre-steady-state target cleavage rate” value was 0.2 ± 0.025. With GGAGACGAUACUAUACUACCUACUACCUGA the “pre-steady-state target cleavage rate” value was 0.167 ± 0.021. For GGAGAGGAAACUAUACAUCCUACUACCUCA, the “pre-steady-state target cleavage rate” value was 0.302 ± 0.029. GGAGACCUAAGUAUACAACCUACUACCUCA was tested, and the “pre-steady-state target cleavage rate” value was 0.0701 ± 0.0097. With GGAGUGGAUAGUUUACAACCUACUACCUCA the “pre-steady-state target cleavage rate” value was 0.11 ± 0.0082.
